Data reported in publication PMC5540273 (PLoS ONE, 2017).

Key:
Conditions in all cases: concentration: 1 μM, replicates: in singlicate; n = 1
DLK = tested on: T1, DLK
T1 construct: gene MAP3K12

DMPK2 = tested on: T2, DMPK2
T2 construct: gene CDC42BPG

DMPK = tested on: DMPK
DRAK1 = tested on: T3, DRAK1
T3 construct: gene STK17A

DRAK2 = tested on: T4, DRAK2
T4 construct: gene STK17B

DYRK1A = tested on: DYRK1A
DYRK1B = tested on: DYRK1B
DYRK2 = tested on: DYRK2
EGFR = tested on: EGFR
EIF2AK1 = tested on: EIF2AK1
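Note: KINOMEscan kinase panel screen.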

SMILES | %Inh (DLK) [%] | %Inh (DMPK2) [%] | %Inh (DMPK) [%] | %Inh (DRAK1) [%] | %Inh (DRAK2) [%] | %Inh (DYRK1A) [%] | %Inh (DYRK1B) [%] | %Inh (DYRK2) [%] | %Inh (EGFR) [%] | %Inh (EIF2AK1) [%]
Nc1n[nH]c2ncc(-c3ccccc3)cc12 [SB-517081] | 27 | 0 | 0 | 34 | 0 | 17 | 0 | 30 | 0 | 18
Cc1c(Cn2c(C)nn3c(=O)cc(N4CCO[C@H](C)C4)nc23)cccc1C(F)(F)F [GSK2373690] | 0 | 5 | 23 | 1 | 1 | 19 | 20 | 17 | 10 | 0
CCC(=O)c1c(-c2ccccc2)c2cc(Cl)ccc2c(=O)n1Cc1cc(S(C)(=O)=O)n(CCC(C)(C)O)n1 | 0 | 17 | 11 | 14 | 2 | 27 | 11 | 62 | 31 | 19
COc1cc2ncn(-c3cc(OCc4ccncc4)c(C(N)=O)s3)c2cc1OC [GSK336313] | 0 | 12 | 0 | 0 | 0 | 13 | 19 | 23 | 24 | 0
COc1ccc(-c2coc3ccc(-c4nnc(SCc5cccc(C#N)c5)o4)cc23)cc1 | 1 | 0 | 0 | 2 | 7 | 5 | 0 | 2 | 0 | 30
COc1cc2ncn(-c3cc(OCc4ccncc4Br)c(C(N)=O)s3)c2cc1OC [GW854278] | 12 | 0 | 3 | 4 | 5 | 3 | 8 | 30 | 27 | 0
O=C(NCCNc1ccnc(Nc2ccc(F)cc2)n1)Nc1ccc2c(c1)OCO2 [GSK1379882] | 5 | 11 | 0 | 10 | 0 | 7 | 0 | 23 | 0 | 0
O=C(Nc1n[nH]c2nc(-c3ccccc3)c(Cl)cc12)C1CC1 [SB-734909] | 22 | 11 | 0 | 0 | 0 | 10 | 3 | 8 | 14 | 18
